For 11 compounds, outcome and AC50 results are on record in PubChem BioAssay (EPA / NIEHS).

Several values for one entry are separate records, joined by “and”; a condition that tells them apart may be missing. Equal values may be shown once. Where a structure was tested more than once in an assay, its records may differ in their call. Activity calls are given as the source filed them. The calls were made as follows: active = hit-call score of the fitted dose curve at least 0.9, where 1 is the maximum; inactive = score below 0.9.

Read-out in the first test: Monocyte Chemoattractant Protein-1 (MCP1), CCL2 (gene 6347)
The experiment in a line: BSK_4H_MCP1: BioMAP Diversity Plus: 4H Assay for Monocyte Chemoattractant Protein-1 (MCP1) Biomarker Activity (AID 2283018). As to conditions: primary human endothelial cells (HUVEC); actives raise or lower the signal. The method in brief: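 ELISA of MCP-1 (CCL2) 24 h after chemical dosing of HUVEC in the BioMAP 4H system. Gain or loss versus DMSO fitted; parallel SRB staining (560 nm) tracked overt cytotoxicity.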
For `C[C@]12CC[C@H]3C(=CCc4cc(O)ccc43)[C@@H]1CCC2=O`, the outcome was inactive.
On to `O=C(Cl)C(F)(F)C(F)(F)C(F)(F)C(F)(F)C(F)(F)C(F)(F)C(F)(F)F`, for which the outcome was inactive.
With `OCC(O)CC(F)(F)C(F)(F)C(F)(F)C(F)(F)C(F)(F)C(F)(F)C(F)(F)C(F)(F)F` (stereo not drawn), the result was inactive.
In the case of `O=C1C=CC(=O)N1c1ccc(Cc2ccc(N3C(=O)C=CC3=O)cc2)cc1`, the AC50 was 7.61 µM (active).
`O=S(=O)(Cl)C(F)(F)C(F)(F)C(F)(F)C(F)(F)C(F)(F)C(F)(F)C(F)(F)C(F)(F)F`: the AC50 was 22.3 µM (active) and the outcome was inactive.
For the compound `NS(=O)(=O)C(F)(F)C(F)(F)C(F)(F)C(F)(F)C(F)(F)C(F)(F)F`, the result was inactive.
Consider `Cc1cc(O)c(C(C)(C)C)cc1C(C)(C)C`, for which the AC50 is 3.83 µM (active).
With `NC(=O)C(F)(F)C(F)(F)C(F)(F)C(F)F`, the result was inactive.
Regarding `O=C(O)C(F)(F)C(F)(F)C(F)(F)C(F)(F)C(F)(F)C(F)(F)C(F)F`, the outcome was inactive.
Same read-out and setting: as for `CNS(=O)(=O)C(F)(F)C(F)(F)C(F)(F)C(F)(F)C(F)(F)C(F)(F)C(F)(F)C(F)(F)F`, the entry is “inactive”.
Turning to `Cc1cc(C)c(O)c(C(C)(C)C)c1`, the AC50 was 30.7 µM (active).

Read-out in the next test: Human Leukocyte Antigen - DR isotype (HLADR), HLA-DRA (gene 3122)
The experiment in a line: BSK_3C_HLADR: BioMAP Diversity Plus: 3C Assay for Human Leukocyte Antigen - DR isotype (HLADR) Biomarker Activity (AID 2283019).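 As to outcome: ELISA of cell-surface HLA-DR on HUVEC 24 h after dosing.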 The conditions noted are these: primary human endothelial cells (HUVEC); actives raise or lower the signal. A digest of the protocol:
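Endothelial cells from human umbilical vein are treated with test chemical; after 24 h, HLA-DR levels are measured by ELISA. Data are fitted in both directions using DMSO as the baseline.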
`C[C@]12CC[C@H]3C(=CCc4cc(O)ccc43)[C@@H]1CCC2=O`: the AC50 is 20 µM (active).
Regarding `O=C(Cl)C(F)(F)C(F)(F)C(F)(F)C(F)(F)C(F)(F)C(F)(F)C(F)(F)F`, the result was inactive.
As for `OCC(O)CC(F)(F)C(F)(F)C(F)(F)C(F)(F)C(F)(F)C(F)(F)C(F)(F)C(F)(F)F` (stereo not drawn), the result was inactive.
`O=C1C=CC(=O)N1c1ccc(Cc2ccc(N3C(=O)C=CC3=O)cc2)cc1`: the AC50 was 5.74 µM (active).
Consider `O=S(=O)(Cl)C(F)(F)C(F)(F)C(F)(F)C(F)(F)C(F)(F)C(F)(F)C(F)(F)C(F)(F)F`, for which the result was inactive.
In the case of `NS(=O)(=O)C(F)(F)C(F)(F)C(F)(F)C(F)(F)C(F)(F)C(F)(F)F`, the AC50 is 22.6 µM (active) and 24.2 µM (active).
The same measure, in the same setting: as for `Cc1cc(O)c(C(C)(C)C)cc1C(C)(C)C`, the figure is 3.17 µM (active).
Turning to `NC(=O)C(F)(F)C(F)(F)C(F)(F)C(F)F`, the result was inactive.
The same measure, in the same setting: as for `O=C(O)C(F)(F)C(F)(F)C(F)(F)C(F)(F)C(F)(F)C(F)(F)C(F)F`, the entry is “inactive”.
For `CNS(=O)(=O)C(F)(F)C(F)(F)C(F)(F)C(F)(F)C(F)(F)C(F)(F)C(F)(F)C(F)(F)F`, the AC50 was 6.3 µM (active) and 8.04 µM (active).
On the same count and under the same terms, as for `Cc1cc(C)c(O)c(C(C)(C)C)c1`, the figure is 15.8 µM (active).
